Test results from PubChem BioAssay AID1159580 (chemical genetic matrix, 2015).
In all, about 5,500 compounds went through this assay and about 2,000 (36%) were called active. Inconclusive results (about 18%) are left out. Rule as the data show it: active = normalized growth mostly below about 0.91 (no sharp cut-off); inconclusive = no clear call, values can overlap the other calls; inactive = mostly above about 0.92. The list shows a part of the results.

Assay: chemical genetic growth profiling, strain panel (AID 1159580);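 also: tested at 20 µM; growth read once vehicle control cultures reached saturation at 30 °C; 1 = growth at the plate median or of vehicle wells; lower values mean less growth of the strain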
Conditions: growth OD
[1] = S. cerevisiae deletion strains, locus YHR030C, strain SLT2, active compounds read low

Measured: normalized growth

Cc1noc(C)c1C(=O)N1CCOCC1
inactive: S. cerevisiae deletion strains, locus YAL013W, strain DEP1, active compounds read low 1 | S. cerevisiae deletion strains, locus YBR229C, strain ROT2, active compounds read low 0.998 | S. cerevisiae deletion strains, locus YDL101C, strain DUN1, active compounds read low 1 | S. cerevisiae deletion strains, locus YDR150W, strain NUM1, active compounds read low 0.971 | S. cerevisiae deletion strains, locus YEL061C, strain CIN8, active compounds read low 1.01 | S. cerevisiae deletion strains, locus YGR078C, strain PAC10, active compounds read low 1 | [1] 1.07 | S. cerevisiae deletion strains, locus YHR087W, strain rtc3, active compounds read low 1 | S. cerevisiae deletion strains, locus YJR043C, strain POL32, active compounds read low 1 | S. cerevisiae deletion strains, locus YJR075W, strain HOC1, active compounds read low 1 | S. cerevisiae deletion strains, locus YLR039C, strain RIC1, active compounds read low 1.03 | S. cerevisiae deletion strains, locus YLR058C, strain SHM2 (second series), active compounds read low 1 | S. cerevisiae deletion strains, locus YLR085C, strain ARP6, active compounds read low 1.04 | S. cerevisiae deletion strains, locus YLR262C, strain YPT6, active compounds read low 1.01 | S. cerevisiae deletion strains, locus YML094W, strain GIM5, active compounds read low 1.02 | S. cerevisiae deletion strains, locus YMR219W, strain ESC1, active compounds read low 0.993 | S. cerevisiae deletion strains, locus YMR263W, strain SAP30, active compounds read low 0.982 | S. cerevisiae deletion strains, locus YNL153C, strain GIM3, active compounds read low 0.996 | S. cerevisiae deletion strains, locus YNL298W, strain CLA4 (second series), active compounds read low 1.02 | S. cerevisiae deletion strains, locus YNL322C, strain KRE1, active compounds read low 0.995 | S. cerevisiae deletion strains, locus YNR030W, strain Alg12, active compounds read low 1.02 | S. cerevisiae deletion strains, locus YPL055C, strain LGE1, active compounds read low 1 | S. cerevisiae deletion strains, locus YPL241C, strain CIN2, active compounds read low 1.06 | S. cerevisiae deletion strains, locus YPR135W, strain CTF4, active compounds read low 1.02 | S. cerevisiae strains, strain wild type, active compounds read low 1.01

O=Cc1ccccc1O[C@@H]1O[C@H](CO)[C@H](O)[C@@H](O)[C@H]1O
inactive: [1] 1.06 | S. cerevisiae deletion strains, locus YHR079C, strain IRE1, active compounds read low 1.06 | S. cerevisiae deletion strains, locus YJL095W, strain BCK1, active compounds read low 0.996 | S. cerevisiae deletion strains, locus YJR066W, strain TOR1, active compounds read low 0.99 | S. cerevisiae deletion strains, locus YLR113W, strain HOG1, active compounds read low 1.03 | S. cerevisiae deletion strains, locus YNL183C, strain NPR1, active compounds read low 0.992 | S. cerevisiae deletion strains, locus YOR231W, strain MKK1, active compounds read low 1.06 | S. cerevisiae deletion strains, locus YPL256C, strain CLN2, active compounds read low 1.06
